# SMN2 splice up = SMN2 splice variant enhancement | HEK293 SMN2-luciferase splicing reporter, luminescence, 30-36 h | Potency, µM (top dose mostly 46.1 µM), for inactives: at the top dose activity change, positive = activation, most hits filed as activators | hit rate 2.8% among 210,000 | AID 1458; further: % of control where 0% means no effect; nearly all actives have a fitted effect of over 55% in size
#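 qHTS luciferase splicing reporter: luminescence rises when SMN2 exon 7 is included in transfected HEK293 cells. Compound exposure lasted 30-36 h at 37C, with 4.5 mM final sodium butyrate as control, followed by a ONE-Glo read.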
# Luc counter = blocks Kinase-Glo luciferase, a counter-screen artifact; Q27757; Kinase-Glo luciferase, ATP luminescence, 8 min; Potency, µM (top dose mostly 38.3 µM), without a hit: at the top dose activity change, negative = inhibition, hits mostly inhibitors; hit rate 0.28% among 200,000; AID 1379; further: on the % scale 0 is the no-effect control and ±100 the full control effect; nearly all actives have a fitted effect of over 60% in size
#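 Substrate mix (final 50 mM imidazole pH 7.2, 50 mM KCl, 7 mM MgCl2, 10 uM ATP, 0.01% Tween 20, 0.05% BSA) plus pin-tool compound, then Kinase-Glo detection mix; 8 min ambient, luminescence read.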
# NPC1 prom act = activators of NPC1 promoter. Huh7 NPC1 promoter luciferase reporter, 24 h. Potency, µM (highest dose often 9.22 µM), without a hit: at the top dose activation, hits mostly activators. hit rate 2.4% among 320,000. AID 485313; further: % of control where 0% means no effect; nearly all actives have a fitted effect of over 60% in size
#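 Readout is luciferase luminescence, reflecting NPC1 promoter activation in stably transfected Huh7 cells after 24 h compound exposure at 37 °C in reduced-serum medium with 10% FBS.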
# Rab9 promoter act = activators of Rab9 promoter | Huh7 Rab9 promoter-luciferase reporter, luminescence, 24 h | Potency, µM (doses to about 9.22 µM), without a hit: top-dose activation, negative = inhibition, usual class: activators | hit rate 2.8% among 320,000 | AID 485297; further: % of control where 0% means no effect; nearly all actives have a fitted effect of over 60% in size
#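 Quantitative HTS format; Huh7 Rab9-luciferase reporter cells (1500/well) receive compound 2 h post-plating, incubate 24 h at 37 °C, then get luciferase reagent for 10 min before luminescence reading.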
# FLuc counter = firefly luciferase modulation, counter-screen for miR-21 project | P08659 | purified FLuc, Km substrates, luminescence inhibition | Potency, µM (titrated, usually from 57.5 µM), without a hit: at the highest dose activity change, negative = inhibition, usual class: inhibitors | hit rate 6.9% among 360,000 | AID 588342;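 further: plate controls were vehicle for no effect and reference inhibitor for full effect; nearly all actives have a fitted effect of over 55% in size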
# Target sequence (P08659 whole entry, looked up): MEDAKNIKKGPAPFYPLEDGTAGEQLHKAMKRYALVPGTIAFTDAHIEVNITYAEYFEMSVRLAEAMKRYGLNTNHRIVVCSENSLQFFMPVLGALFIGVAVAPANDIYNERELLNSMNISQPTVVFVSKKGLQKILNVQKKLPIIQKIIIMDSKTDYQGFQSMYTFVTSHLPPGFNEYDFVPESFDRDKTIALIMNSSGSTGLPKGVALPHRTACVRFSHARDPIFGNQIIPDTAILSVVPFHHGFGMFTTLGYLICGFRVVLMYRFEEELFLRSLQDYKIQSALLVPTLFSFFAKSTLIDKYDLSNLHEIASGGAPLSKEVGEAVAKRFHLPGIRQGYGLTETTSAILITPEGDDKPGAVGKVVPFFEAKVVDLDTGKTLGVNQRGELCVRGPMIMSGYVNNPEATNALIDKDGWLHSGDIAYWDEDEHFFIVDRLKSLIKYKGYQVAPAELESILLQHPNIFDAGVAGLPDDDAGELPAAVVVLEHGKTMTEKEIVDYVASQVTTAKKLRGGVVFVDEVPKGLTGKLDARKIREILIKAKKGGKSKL
#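 Purified P. pyralis luciferase, 10 nM final, with Km-level 10 uM D-luciferin and 10 uM ATP in 50 mM Tris acetate pH 7.5, 10 mM Mg acetate, 0.01% Tween-20, 0.05% BSA; 6-point qHTS titration about 60 µM downward; luminescence read.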
# ELG1 genotox = inducers of genotoxicity in HEK293T ELG1-luciferase cells. hit rate 1.3% among 330,000. Potency, µM (top dose mostly 46 µM), for inactives: top-dose activity change, positive = activation, hits mostly activators. HEK293T ELG1-luciferase reporter, luminescence, 16 h; further: % of control where 0% means no effect; nearly all actives have a fitted effect of over 60% in size
#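 16 hr compound incubation (37 °C, 5% CO2) of HEK293T cells carrying luciferase-tagged ELG1; luciferase then measured by ONE-Glo luminescence after 30 min at RT.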
# Numbers without * were called inactive; ? = inconclusive; nt = not tested or not shown; [ ] = remark or other dose. Only some compounds are listed: those with a hit (about 7.5% of all), similar ones and a draw of the others. The call rests on the fitted dose curve; in most records, active means well fitted curve in the direction sought with a large enough effect; inconclusive means small, poorly fitted or top-dose-only effect, or another doubt; inactive means no such curve, though single readings can be large; an effect the other way counts as inactive or inconclusive. Potency means the concentration at half of the fitted maximal effect.
SMILES,SMN2 splice up,Luc counter,NPC1 prom act,Rab9 promoter act,FLuc counter,ELG1 genotox
O=C(Nc1ccc(-c2noc(-c3ccccc3F)n2)cc1)c1cccs1,14µM*,-6%,?,1.6µM*,?,?
CCCCCC(=O)Nc1cccc(C2=NOC3(C2)C[C@H](C(N)=O)N(C(=O)CCCCC)C3)c1 (stereo partly specified),nt,nt,-4%,-7%,-4%,-9%
CC(=O)N1N=C(c2ccccc2)CC1c1ccc(F)cc1 (stereo unspecified),nt,nt,-4%,-2%,2%,0%
Cc1ccc(S(=O)(=O)Nc2cccc(-c3cn4ccsc4n3)c2)cc1,?,1%,-16%,-9%,?,-6%
O=C(c1cc(C(F)(F)F)cc(C(F)(F)F)c1)N1CCC2(CC1)CN(c1ccccn1)C2,-71%,0%,nt,nt,nt,nt
Cc1cccc(C(=O)O/N=C2\CCS(=O)(=O)c3sccc32)c1,-8%,-1%,4%,3%,3.4µM*,0%
COc1ccc(CC(=O)Nc2nccs2)cc1S(=O)(=O)N1CCOCC1,nt,nt,nt,nt,nt,-1%
CC1Cc2cc(/C(O)=C3/C(=O)C(=O)N(CCN4CCOCC4)C3c3ccc(N(C)C)cc3)ccc2O1 (stereo unspecified),nt,nt,-1%,0%,-1%,0%
Cc1ccc(C(=O)NCCC(=O)N2CCOCC2)cc1,nt,nt,1.6µM*,2.5µM*,11µM*,13µM*
CCc1cc2c(=O)c(-c3ccc4c(c3)OCCO4)coc2cc1OS(C)(=O)=O,22µM*,1%,2.8µM*,3.5µM*,4.8µM*,7%
O=C(Cn1cc(SCc2ccccc2F)c2ccccc21)N1CCCC1,nt,nt,nt,nt,17µM*,nt
CCc1ccc(NC(=O)CCc2c(C)nn(-c3ccc(N4CCOCC4)nn3)c2C)cc1,nt,nt,21%,14%,?,5%
c1ccc(-n2cnc3cc(NCc4cccs4)ccc32)cc1,17%,0%,?,1µM*,2.1µM*,?
COc1ccccc1C(=O)OCC(=O)NC(C)CCc1ccccc1 (stereo unspecified),nt,nt,-5%,2%[1.84 µM],-2%,1%
CCOc1ccc(-c2cc(C(=O)NCC3CCCO3)c3ccccc3n2)cc1 (stereo unspecified),?,-2%,13%,18%,5.4µM*,-11%
CC1CC(C)(C)Nc2ccc(OC(=O)c3ccco3)cc21 (stereo unspecified),nt,-3%,0%,?,6.7µM*,19%
O=C(Nc1ccc(N2CCOCC2)c([N+](=O)[O-])c1)c1ccco1,13µM*,0%,26%,?,17µM*,7%
CSc1ccc(N=Nc2c(C)[nH]n(C)c2=O)cc1,nt,nt,2%,18%,19µM*,?
CCC(=O)N1N=C(c2ccc(Cl)cc2)CC1c1ccco1 (stereo unspecified),nt,nt,-5%,-2%,-23%,2%
Cn1cc(C(=O)NCc2ccccc2)c(=O)c2cc(S(=O)(=O)N3CCOCC3)ccc21,12%,nt,nt,nt,-2%,nt
CCc1ccc2oc(C(=O)Nc3nc(-c4ccccc4)ns3)c(C)c2c1,?,nt,nt,nt,5.4µM*,nt
COc1ccc(CCC(=O)OCC(=O)Nc2ccc(OC)c(OC)c2)cc1OC,nt,nt,3%,-3%,-2%,-1%
CCC(C)NC(=O)CSc1nc2cc3c(cc2c(=O)n1CCCCCC(=O)NCc1ccc(OC)cc1)OCO3 (stereo unspecified),nt,nt,nt,nt,-2%,nt
O=C(Nc1ccc(N2CCOCC2)c(Cl)c1)c1ccc(Cl)cc1,-86%,2%,14%,29%,17µM*,-16%
COc1ccc(S(=O)(=O)N(CC(=O)NC2CC2)c2ccc(C)cc2)cc1,nt,nt,-4%,12%,-2%,1%
CCC(=O)Nc1cccc(-n2nnnc2SCC(=O)c2ccc(C)c(C)c2)c1,-10%,0%,17%,17%,15µM*,12%
COc1ccc(N=CC2=C(O)c3ccccc3C2=O)c(OC)c1,-60%,4.5µM*,?,0.71µM*,0.076µM*,0.065µM*
Clc1ccc(COn2c(-c3ccccc3)nc3ccccc32)cc1,-9%,2%,-8%,-1%,-14%,-3%
Cc1cccc(C(=O)N/N=C/c2ccc[nH]2)c1,9%,-4%,5%,0%,?,13%
NC(=O)c1nsc(C(=O)N(Cc2ccccc2Cl)C(C(=O)NCC2CCCO2)c2ccc(O)cc2)c1N (stereo unspecified),nt,nt,0%,-2%,2%,0%

# Compound activity deposited in PubChem by National Center for Advancing Translational Sciences (NCATS).
